{
  "source": "paper PMC7862700",
  "about": "“An all-to-all approach to the identification of sequence-specific readers for epigenetic DNA modifications on cytosine”",
  "experiment_in_all_cases": "DAPPL (digital affinity profiling via proximity ligation, sequencing); 10 mM Tris-HCl pH 7.5, 50 mM NaCl, 1 mM DTT, 4% glycerol, room temperature, 30 min; GST-TFs on glutathione beads, 16-mer random dsDNA library, 0.1% formaldehyde crosslink after washing; high values mean tight binding",
  "conditions_in_all_cases": "protein: recombinant; tags: N-terminal GST; dsDNA, one strand shown",
  "key": {"GABPA": {"target": "T1, GABPA (Homo sapiens, UniProt Q06546 1-454)", "T1 sequence": "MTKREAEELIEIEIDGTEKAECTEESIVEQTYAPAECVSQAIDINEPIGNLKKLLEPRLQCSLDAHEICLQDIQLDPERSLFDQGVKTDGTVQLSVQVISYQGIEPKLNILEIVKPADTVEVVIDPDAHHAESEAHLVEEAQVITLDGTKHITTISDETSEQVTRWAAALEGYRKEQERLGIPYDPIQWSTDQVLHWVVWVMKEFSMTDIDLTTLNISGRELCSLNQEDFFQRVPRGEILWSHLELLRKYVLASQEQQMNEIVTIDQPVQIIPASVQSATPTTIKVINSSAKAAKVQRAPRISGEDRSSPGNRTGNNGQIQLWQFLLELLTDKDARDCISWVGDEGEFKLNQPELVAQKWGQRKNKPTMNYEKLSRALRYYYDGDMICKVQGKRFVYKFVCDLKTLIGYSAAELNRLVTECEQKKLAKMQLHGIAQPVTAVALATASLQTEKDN", "in_short": "(§1)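 Pools were built from human transcription factors expressed in yeast as GST fusions, captured on glutathione beads and DNA-barcoded, along with a tag-only sample. Incubation with 200 nmole of a 16-mer random double-stranded DNA library lasted 30 min at room temperature in Tris/NaCl/DTT/glycerol buffer, and was followed by washing, 0.1% formaldehyde crosslinking, proximity ligation, PCR amplification and Illumina NextSeq500 sequencing. Binding signal is the quotient of each hexamer's read frequency for a factor and its frequency for the tag-only sample.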"}, "ELF1": {"target": "ELF1 (Homo sapiens, UniProt P32519 1-619)", "sequence (P32519 whole entry)": "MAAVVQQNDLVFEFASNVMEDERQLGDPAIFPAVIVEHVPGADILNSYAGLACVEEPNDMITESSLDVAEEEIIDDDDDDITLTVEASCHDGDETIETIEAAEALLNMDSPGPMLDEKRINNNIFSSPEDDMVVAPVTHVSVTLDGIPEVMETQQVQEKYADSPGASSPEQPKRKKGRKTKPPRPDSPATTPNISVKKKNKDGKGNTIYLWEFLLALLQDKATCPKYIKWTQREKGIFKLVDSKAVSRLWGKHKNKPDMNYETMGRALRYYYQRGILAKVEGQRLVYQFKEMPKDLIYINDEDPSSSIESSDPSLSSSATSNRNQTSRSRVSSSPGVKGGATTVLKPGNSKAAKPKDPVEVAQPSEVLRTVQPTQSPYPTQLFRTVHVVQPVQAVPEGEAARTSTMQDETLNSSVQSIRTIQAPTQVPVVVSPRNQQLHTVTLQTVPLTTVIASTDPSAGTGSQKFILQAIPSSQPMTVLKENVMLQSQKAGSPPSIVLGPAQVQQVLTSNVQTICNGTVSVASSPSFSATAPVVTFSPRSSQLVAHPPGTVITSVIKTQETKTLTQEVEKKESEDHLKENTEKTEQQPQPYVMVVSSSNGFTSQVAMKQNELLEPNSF", "in_short": "as §1"}, "EHF": {"target": "T2, EHF (Homo sapiens, UniProt Q9NZC4 1-300)", "T2 sequence": "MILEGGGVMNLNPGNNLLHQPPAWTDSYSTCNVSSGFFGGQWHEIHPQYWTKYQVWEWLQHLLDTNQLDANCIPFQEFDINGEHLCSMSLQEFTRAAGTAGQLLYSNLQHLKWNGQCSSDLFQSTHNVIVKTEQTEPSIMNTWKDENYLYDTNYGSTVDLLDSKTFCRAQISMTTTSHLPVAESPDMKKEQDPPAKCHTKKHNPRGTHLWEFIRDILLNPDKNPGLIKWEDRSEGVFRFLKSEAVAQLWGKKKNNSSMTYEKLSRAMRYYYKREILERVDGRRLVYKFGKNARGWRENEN", "in_short": "as §1"}, "FEV": {"target": "T3, FEV (Homo sapiens, UniProt Q99581 1-238)", "T3 sequence": "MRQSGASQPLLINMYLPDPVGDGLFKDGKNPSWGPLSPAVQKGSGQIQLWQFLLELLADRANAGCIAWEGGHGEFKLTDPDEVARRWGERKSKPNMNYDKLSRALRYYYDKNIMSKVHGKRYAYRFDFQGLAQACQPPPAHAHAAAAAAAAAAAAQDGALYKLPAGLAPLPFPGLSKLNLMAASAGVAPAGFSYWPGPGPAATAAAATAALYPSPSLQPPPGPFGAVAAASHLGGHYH", "in_short": "as §1"}, "ETV5": {"target": "ETV5 (Homo sapiens, UniProt P41161 1-510)", "sequence (P41161 whole entry)": "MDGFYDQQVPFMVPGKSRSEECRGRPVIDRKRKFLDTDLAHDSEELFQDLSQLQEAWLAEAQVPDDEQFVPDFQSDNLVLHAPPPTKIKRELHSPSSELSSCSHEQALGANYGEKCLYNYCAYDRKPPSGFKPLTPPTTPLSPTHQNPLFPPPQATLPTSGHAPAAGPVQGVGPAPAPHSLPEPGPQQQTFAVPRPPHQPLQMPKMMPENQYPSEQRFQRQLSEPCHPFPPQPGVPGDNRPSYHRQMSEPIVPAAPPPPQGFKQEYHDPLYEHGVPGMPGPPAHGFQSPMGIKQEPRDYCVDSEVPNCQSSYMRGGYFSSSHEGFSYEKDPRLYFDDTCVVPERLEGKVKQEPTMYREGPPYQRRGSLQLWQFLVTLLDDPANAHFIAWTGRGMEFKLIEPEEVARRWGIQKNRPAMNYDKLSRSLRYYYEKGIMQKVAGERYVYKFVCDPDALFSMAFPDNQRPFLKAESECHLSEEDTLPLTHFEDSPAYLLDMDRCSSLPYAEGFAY", "in_short": "as §1"}, "ELK4": {"target": "T4, ELK4 (Homo sapiens, UniProt P28324-2 1-405)", "T4 sequence": "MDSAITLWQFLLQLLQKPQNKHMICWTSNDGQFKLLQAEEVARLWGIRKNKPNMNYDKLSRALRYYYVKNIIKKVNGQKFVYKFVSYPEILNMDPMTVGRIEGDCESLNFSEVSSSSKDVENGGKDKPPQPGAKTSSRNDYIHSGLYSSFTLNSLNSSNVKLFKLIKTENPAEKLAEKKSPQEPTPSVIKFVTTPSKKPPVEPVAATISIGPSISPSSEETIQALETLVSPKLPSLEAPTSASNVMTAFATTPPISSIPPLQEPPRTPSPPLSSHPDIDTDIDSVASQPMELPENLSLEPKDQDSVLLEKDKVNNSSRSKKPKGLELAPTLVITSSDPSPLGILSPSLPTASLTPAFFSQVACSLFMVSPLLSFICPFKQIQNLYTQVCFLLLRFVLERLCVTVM", "in_short": "as §1"}, "ETV1": {"target": "ETV1 (Homo sapiens, UniProt P50549 1-477)", "sequence (P50549 whole entry)": "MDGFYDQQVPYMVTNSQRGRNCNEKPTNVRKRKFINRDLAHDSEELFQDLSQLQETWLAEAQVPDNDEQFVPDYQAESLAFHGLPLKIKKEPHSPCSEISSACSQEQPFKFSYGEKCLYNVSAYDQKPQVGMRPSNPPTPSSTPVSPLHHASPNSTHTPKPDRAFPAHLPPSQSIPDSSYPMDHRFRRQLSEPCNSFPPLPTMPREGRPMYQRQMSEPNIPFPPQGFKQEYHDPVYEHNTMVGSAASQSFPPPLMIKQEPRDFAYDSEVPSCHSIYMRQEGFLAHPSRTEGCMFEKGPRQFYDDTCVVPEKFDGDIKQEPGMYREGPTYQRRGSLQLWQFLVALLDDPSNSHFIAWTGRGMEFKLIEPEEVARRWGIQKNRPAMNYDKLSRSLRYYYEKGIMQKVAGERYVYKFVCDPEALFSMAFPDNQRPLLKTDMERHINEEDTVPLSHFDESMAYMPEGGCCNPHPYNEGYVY", "in_short": "as §1"}, "SPDEF": {"target": "T5, SPDEF (Homo sapiens, UniProt O95238 1-335)", "T5 sequence": "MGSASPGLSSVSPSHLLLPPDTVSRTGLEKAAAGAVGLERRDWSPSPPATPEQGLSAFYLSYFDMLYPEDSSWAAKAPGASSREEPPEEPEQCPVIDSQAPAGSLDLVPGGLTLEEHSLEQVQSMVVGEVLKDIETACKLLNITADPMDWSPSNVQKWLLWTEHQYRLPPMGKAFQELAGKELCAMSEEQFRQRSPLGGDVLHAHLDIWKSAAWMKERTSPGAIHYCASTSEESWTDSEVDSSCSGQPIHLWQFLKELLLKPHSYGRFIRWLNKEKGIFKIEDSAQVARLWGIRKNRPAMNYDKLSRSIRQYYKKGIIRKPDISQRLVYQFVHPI", "in_short": "as §1"}, "ETV7": {"target": "T6, ETV7 (Homo sapiens, UniProt Q9Y603 1-341)", "T6 sequence": "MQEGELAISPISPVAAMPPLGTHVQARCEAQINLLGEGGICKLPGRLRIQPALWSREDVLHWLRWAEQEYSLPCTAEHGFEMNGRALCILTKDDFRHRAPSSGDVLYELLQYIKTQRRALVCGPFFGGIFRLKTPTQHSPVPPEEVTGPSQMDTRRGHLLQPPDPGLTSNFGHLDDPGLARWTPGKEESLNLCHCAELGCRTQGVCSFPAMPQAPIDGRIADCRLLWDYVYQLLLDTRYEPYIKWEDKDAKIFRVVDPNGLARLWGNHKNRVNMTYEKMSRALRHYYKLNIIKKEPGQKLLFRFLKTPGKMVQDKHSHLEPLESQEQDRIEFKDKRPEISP", "in_short": "as §1"}, "ETV6": {"target": "ETV6 (Homo sapiens, UniProt P41212 1-452)", "sequence (P41212 whole entry)": "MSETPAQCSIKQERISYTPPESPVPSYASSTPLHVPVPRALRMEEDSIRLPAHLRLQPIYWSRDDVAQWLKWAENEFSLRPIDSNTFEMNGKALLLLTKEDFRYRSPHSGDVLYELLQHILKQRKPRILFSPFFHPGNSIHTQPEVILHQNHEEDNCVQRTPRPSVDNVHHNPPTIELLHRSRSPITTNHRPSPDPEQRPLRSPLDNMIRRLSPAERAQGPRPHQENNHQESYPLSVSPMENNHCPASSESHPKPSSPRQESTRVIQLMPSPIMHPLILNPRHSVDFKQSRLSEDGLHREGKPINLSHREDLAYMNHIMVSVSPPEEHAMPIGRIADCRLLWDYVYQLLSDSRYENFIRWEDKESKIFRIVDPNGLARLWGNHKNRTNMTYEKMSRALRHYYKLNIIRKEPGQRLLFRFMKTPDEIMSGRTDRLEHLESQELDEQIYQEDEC", "in_short": "as §1"}},
  "data": [
    {"sequence": "GGCTAA", "values": [
      {"measurement": "binding signal", "setting": "GABPA", "value": "1.01 fold enrichment (6-mer frequency, TF over GST control)"},
      {"measurement": "binding signal", "setting": "ELF1", "value": "1.04 fold enrichment (6-mer frequency, TF over GST control)"},
      {"measurement": "binding signal", "setting": "EHF", "value": "1.01 fold enrichment (6-mer frequency, TF over GST control)"},
      {"measurement": "binding signal", "setting": "FEV", "value": "1.01 fold enrichment (6-mer frequency, TF over GST control)"},
      {"measurement": "binding signal", "setting": "ETV5", "value": "1.01 fold enrichment (6-mer frequency, TF over GST control)"},
      {"measurement": "binding signal", "setting": "ELK4", "value": "1.04 fold enrichment (6-mer frequency, TF over GST control)"},
      {"measurement": "binding signal", "setting": "ETV1", "value": "1.03 fold enrichment (6-mer frequency, TF over GST control)"},
      {"measurement": "binding signal", "setting": "SPDEF", "value": "1 fold enrichment (6-mer frequency, TF over GST control)"},
      {"measurement": "binding signal", "setting": "ETV7", "value": "1 fold enrichment (6-mer frequency, TF over GST control)"},
      {"measurement": "binding signal", "setting": "ETV6", "value": "1.04 fold enrichment (6-mer frequency, TF over GST control)"}
    ]}
  ]
}
